Data taken from PubChem BioAssay (NCATS).
Records with an inconclusive call do not appear. Calls of active or inactive are those of the source. The call rests on the fitted dose curve; in most records, active means well fitted curve in the direction sought with a large enough effect; inconclusive means small, poorly fitted or top-dose-only effect, or another doubt; inactive means no such curve, though single readings can be large; an effect the other way counts as inactive or inconclusive.

Assays:
[1] = Quantitative High-Throughput drug screen in 47 multiple myeloma cell lines against the NCATS MIPE library collection: JIM3_ECACC cell viability assay (AID 1918963; further: nearly all actives have a fitted effect of over 35% in size)
Outline: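 CellTiter-Glo luminescence (ATP) after 48 h compound exposure, 37C/5% CO2; 500 cells/well; MIPE 4.0 approved/investigational drugs pinned in; DMSO = 100%, media only = 0% viability.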

[2] = Quantitative High-Throughput drug screen in 47 multiple myeloma cell lines against the NCATS MIPE library collection: INA6_PLB cell viability assay (AID 1918965; further: nearly all actives have a fitted effect of over 55% in size)
Outline: (§1)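 Myeloma cells (500 per well) were exposed to MIPE 4.0 compounds by pin transfer and incubated 48 hours at 37C, 5% CO2. Viability was read as ATP by CellTiter-Glo luminescence, normalised to DMSO (100%) and media-only (0%) wells.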

[3] = Quantitative High-Throughput drug screen in 47 multiple myeloma cell lines against the NCATS MIPE library collection: H1112_PLB cell viability assay (AID 1918967; further: nearly all actives have a fitted effect of over 30% in size)
Outline: (§2)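 qHTS of the MIPE 4.0 collection: 500 myeloma cells/well, 48 h drug exposure at 37C in 5% CO2, then CellTiter-Glo for 5 min at room temperature before luminescence reading.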

[4] = Quantitative High-Throughput drug screen in 47 multiple myeloma cell lines against the NCATS MIPE library collection: KMS12PE_JCRB cell viability assay (AID 1918972); further: nearly all actives have a fitted effect of over 30% in size; on viability: series mostly up to about 46 µM
Outline: as §1

[5] = Quantitative High-Throughput drug screen in 47 multiple myeloma cell lines against the NCATS MIPE library collection: JIM1_ECACC cell viability assay (AID 1918964)
Outline: as §2

[6] = Quantitative High-Throughput drug screen in 47 multiple myeloma cell lines against the NCATS MIPE library collection: KMS12BM_JCRB cell viability assay (AID 1918971); further: nearly all actives have a fitted effect of over 35% in size
Outline: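 Steps: seed 500 cells per well; pin-transfer MIPE 4.0 library; incubate 48 h at 37C, 5% CO2, humidified; add CellTiter-Glo, 5 min room temperature; read luminescence.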

[7] = Quantitative High-Throughput drug screen in 47 multiple myeloma cell lines against the NCATS MIPE library collection: Karpas25_ECACC cell viability assay (AID 1918968; further: nearly all actives have a fitted effect of over 35% in size)
Outline: as §2

[8] = Quantitative High-Throughput drug screen in 47 multiple myeloma cell lines against the NCATS MIPE library collection: KMS27_JCRB cell viability assay (AID 1918970); further: nearly all actives have a fitted effect of over 30% in size
Outline: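 KMS27_JCRB myeloma cells, 500 per well, exposed 48 h at 37 C, 5% CO2 to MIPE 4.0 compounds. Viability from ATP by CellTiter-Glo luminescence, normalized to DMSO (100%) and medium-only (0%) wells.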

[9] = Quantitative High-Throughput drug screen in 47 multiple myeloma cell lines against the NCATS MIPE library collection: JJN3_DSMZ cell viability assay (AID 1918966; further: nearly all actives have a fitted effect of over 50% in size)
Outline: as §2

Measured: Potency
Potency means the concentration at half of the fitted maximal effect.

OC(Cn1cncn1)(Cn1cncn1)c1ccc(F)cc1F
inactive: [1] | [2] | [3] | [4]

NC(=O)c1ccc2[nH]ccc2c1
not listed: [7] | [8] | [9]
inactive: all other assays above

NS(=O)(=O)c1cc2c(cc1Cl)NC(C(Cl)Cl)NS2(=O)=O (stereo not drawn)
not listed: [2] | [6] | [9]
inactive: all other assays above

CCCOc1ccc(C(=O)OCCN(CC)CC)cc1N
not listed: [5] | [6] | [7]
inactive: all other assays above

COc1ccc(-c2ccc3cc(C(=O)O)ccc3c2)cc1C12CC3CC(CC(C3)C1)C2
inactive: [1] | [2] | [3] | [8] | [4]
active: [6] 2.35 µM

CN(C)CCc1c[nH]c2ccc(C[C@H]3COC(=O)N3)cc12
active: [2] 13.2 µM
not listed: [9]
inactive: all other assays above

N[C@@H](Cc1ccc(O)c(O)c1)C(=O)O
inactive: [1] | [5] | [3] | [4]

NC(=O)N1c2ccccc2CC(=O)c2ccccc21
inactive: [1] | [5] | [3] | [8] | [4]

Cc1ncc([N+](=O)[O-])n1CCO
not listed: [5] | [6]
inactive: all other assays above

CC[C@H](NC(C)C)[C@H](O)c1ccc(O)c2[nH]c(=O)ccc12
active: [6] 0.0235 µM
inactive: [1] | [5] | [3] | [8] | [4]

CCOC(=O)[C@H](CCc1ccccc1)N[C@H]1CS[C@H](c2cccs2)CN(CC(=O)O)C1=O
active: [5] 1.32 µM | [2] 2.96 µM | [9] 16.6 µM | [3] 13.2 µM | [8] 0.296 µM | [6] 23.5 µM | [4] 1.66 µM
inactive: [1]

Nc1[nH]c(=O)ncc1F
not listed: [2] | [7]
inactive: all other assays above

CC(N)C12CC3CC(CC(C3)C1)C2 (stereo not drawn)
not listed: [6]
inactive: all other assays above

C[C@]12C=CC(=O)C=C1CC[C@@H]1[C@@H]2C(=O)C[C@@]2(C)[C@H]1CC[C@]2(O)C(=O)CO
inactive: [1] | [2] | [3] | [6] | [4]

CCCCc1oc2ccc(NS(C)(=O)=O)cc2c1C(=O)c1ccc(OCCCN(CCCC)CCCC)cc1
active: [1] 18.7 µM | [5] 10.5 µM | [2] 9.35 µM | [9] 14.8 µM | [3] 18.7 µM | [7] 16.6 µM | [8] 14.8 µM | [6] 14.8 µM | [4] 9.35 µM

Cc1nnc(NS(=O)(=O)c2ccc(N)cc2)s1
inactive: [1] | [3]
active: [2] 9.35 µM | [7] 8.33 µM | [8] 1.05 µM | [4] 1.32 µM

O=S(=O)(c1cccc2cnccc12)N1CCCNCC1
active: [3] 16.6 µM
inactive: [4]

CC1(C)[C@H](C(=O)O)N2C(=O)C[C@H]2S1(=O)=O
not listed: [1] | [8] | [9]
inactive: all other assays above

O=C(O)c1cn(C2CC2)c2cc(N3CCNCC3)c(F)cc2c1=O
inactive: [5] | [9] | [3] | [4]

O=S(=O)(O)CCS
inactive: [2] | [3]
active: [8] 16.6 µM

Nc1nc(N)c2nc(CNc3ccc(C(=O)NC(CCC(=O)O)C(=O)O)cc3)cnc2n1 (stereo not drawn)
inactive: [7]
active: [1] 0.0418 µM

CCOC(=O)c1ccc(OC(=O)CCCCCN=C(N)N)cc1
not listed: [1] | [7] | [8]
inactive: all other assays above

CC[C@H](C)C(=O)O[C@H]1C[C@@H](C)C=C2C=C[C@H](C)[C@H](CC[C@@H]3C[C@@H](O)CC(=O)O3)[C@H]21
inactive: [8] | [4]
active: [2] 18.7 µM

Cc1ccnc2c1NC(=O)c1cccnc1N2C1CC1
inactive: [5] | [9] | [6] | [4]
active: [8] 1.87 µM

O=C(O)C1CCCN(CCC=C(c2ccccc2)c2ccccc2)C1 (stereo not drawn)
inactive: [2] | [3] | [8] | [4]

CCC(C)(C)c1ccc(CC(C)CN2C[C@@H](C)O[C@@H](C)C2)cc1 (stereo partly drawn)
inactive: [5] | [4]

CCCCS(=N)(=O)CCC(N)C(=O)O (stereo not drawn)
not listed: [2] | [5] | [7]
inactive: all other assays above

S=P(N1CC1)(N1CC1)N1CC1
inactive: [1] | [4]
active: [9] 0.0118 µM | [8] 0.469 µM
